The source of these data is PubChem BioAssay (Tox21).

SMILES strings stand for the structures. Where “and” joins values, the source holds several entries; their conditions need not be identical. Equal values may be shown once. Inconclusive results are not listed. More than one record can exist for a structure, and the calls need not agree. Calls of active or inactive are those of the source. Calls come from the whole dose curve; as a rule, active = well fitted curve in the direction sought with a large enough effect in the repeat runs; inconclusive = weak or mixed curves; inactive = no such curve, though single readings can be large; an effect the other way counts as inactive or inconclusive.

A short description of assay [1]: A CellTox Green Cytotoxicity Assay to monitor cytotoxicity in HEK293 cells - 32 hour (AID 1224881). Note: nearly all actives have a fitted effect of over 40% in size. Note: potency is the fitted concentration of half-maximal effect. In outline: (§1)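 HEK293 cells premixed with CellTox Green dye were seeded at 600 cells/well and left 5 h at 37 C/5% CO2 before pin transfer of 23 nL compound in DMSO. Fluorescence from dye bound to dead-cell DNA was read during 40 h treatment.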
Assay [2] is described as follows: A CellTox Green Cytotoxicity Assay to monitor cytotoxicity in HepG2 cells - 0 hour (AID 1224882). Note: nearly all actives have a fitted effect of over 35% in size. In outline: (§2)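 HepG2 cells were seeded together with the CellTox Green dye at 600 cells/well, left 5 h at 37 C/5% CO2, then given compounds in DMSO. Fluorescence from dye bound to dead-cell DNA was read repeatedly over 40 h of treatment at 37 C.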
A short description of assay [3]: A CellTox Green Cytotoxicity Assay to monitor cytotoxicity in HepG2 cells - 32 hour (AID 1224883). Note: nearly all actives have a fitted effect of over 50% in size. Note: potency is the fitted concentration of half-maximal effect. The procedure, abridged:
as §2

The nature of assay [4]: A CellTox Green Cytotoxicity Assay to monitor cytotoxicity in HEK293 cells - 8 hour (AID 1224884). Note: nearly all actives have a fitted effect of over 35% in size. Note: potency is the fitted concentration of half-maximal effect. In outline:
as §1

A short description of assay [5]: qHTS RealTime-Glo MT Cell Viability Assay in HepG2 cells - 16 hour (AID 1224885). Note: nearly all actives have a fitted effect of over 50% in size. Note: potency is the fitted concentration of half-maximal effect. In outline: (§3)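 Cells + NanoLuc/prosubstrate dispensed (600 cells/well) → 5 h at 37 C/5% CO2 → compounds in DMSO transferred → 40 h incubation at 37 C, luminescence read at 0, 8, 16, 24, 32, 40 h.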
(In qHTS, concentration-response curves come from the screen itself.)

Assay [6] in a line: qHTS RealTime-Glo MT Cell Viability Assay in HEK293 cells - 24 hour (AID 1224886). Note: nearly all actives have a fitted effect of over 50% in size. Note: potency is the fitted concentration of half-maximal effect. The procedure, abridged:
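Tox21 10K qHTS, HEK293, 600 cells/well, RealTime-Glo reagent co-dispensed with cells; 5 h preincubation, compound by pintool, 37 C, luminescence at 0–40 h.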

Assay [7] can be described thus: qHTS RealTime-Glo MT Cell Viability Assay in HEK293 cells - 8 hour (AID 1224887). Note: nearly all actives have a fitted effect of over 50% in size. Note: potency is the fitted concentration of half-maximal effect. The procedure, abridged:
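HEK293 cells mixed with RealTime-Glo reagents (NanoLuc plus cell-permeant prosubstrate) at 600 cells/well, preincubated 5 h at 37 C/5% CO2, then given 23 nL compound in DMSO. Nonlytic luminescence from viable cells was read at 0, 8, 16, 24, 32 and 40 h.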

The nature of assay [8]: A CellTox Green Cytotoxicity Assay to monitor cytotoxicity in HEK293 cells - 16 hour (AID 1224888). Note: nearly all actives have a fitted effect of over 35% in size. Note: potency is the fitted concentration of half-maximal effect. The procedure, abridged:
as §1

Assay [9] is described as follows: qHTS RealTime-Glo MT Cell Viability Assay in HepG2 cells - 0 hour (AID 1224889). Note: nearly all actives have a fitted effect of over 50% in size. The procedure, abridged:
as §3

Assay [10] in a line: A CellTox Green Cytotoxicity Assay to monitor cytotoxicity in HepG2 cells - 8 hour (AID 1224890). Note: nearly all actives have a fitted effect of over 45% in size. Note: potency is the fitted concentration of half-maximal effect. The procedure, abridged:
as §2

Take `CSc1nc(NC(C)C)nc(NC(C)C)n1`: the Potency entry in assay [1], in assay [2], in assay [3], in assay [4], in assay [5] and in assay [6] was “inactive” throughout. The Potency result in assay [7], in [8], in assay [9] and in [10] was “inactive” in each case.

As for `O=C1CCCO1`, the Potency result in [1], in assay [2], in [3], in [4], in assay [5] and in assay [6] was “inactive” each time. Also, the Potency result in assay [7], in [8], in [9] and in assay [10] was “inactive” in each case.

Consider `Nc1ncn[nH]1`, for which the Potency entry in assay [1], in [2], in assay [3], in [4], in [5] and in [6] was “inactive” each time. Also, the Potency entry in assay [7], in assay [8], in assay [9] and in assay [10] was “inactive” throughout.

For `CCCCSP(=O)(SCCCC)SCCCC`, the Potency entry in [1], in assay [2], in assay [3], in assay [4], in assay [5] and in [6] was “inactive” in each case. Besides, the Potency result in assay [7], in [8], in assay [9] and in assay [10] was “inactive” throughout.

On to `COP(=S)(OC)Oc1ccc(Sc2ccc(OP(=S)(OC)OC)cc2)cc1`, for which the Potency entry in assay [1], in assay [2], in assay [3], in assay [4], in assay [5] and in [6] was “inactive” throughout. In addition, the Potency entry in assay [7], in assay [8], in assay [9] and in [10] was “inactive” each time.

Turning to `CCOP(=S)(OCC)SCSC(C)(C)C`, the Potency result in [1], in [2], in assay [3], in assay [4], in assay [5] and in [6] was “inactive” each time. Besides, the Potency entry in assay [7], in [8], in assay [9] and in assay [10] was “inactive” throughout.

As for `CC(C)(c1ccccc1)c1ccc(O)cc1`, the Potency is 27.3 µM (active) and 24.5 µM (active) in [1]; 48.6 µM (active) and 24.5 µM (active) in assay [3]; 8.64 µM (active) and 49 µM (active) in [4]; 43.3 µM (active) and 24.5 µM (active) in assay [6]; 48.6 µM (active) and 34.7 µM (active) in assay [7]; 24.3 µM (active) and 43.6 µM (active) in assay [8]. Besides, in [10], the Potency result is “inactive and 43.6 µM (active)”. Also, the Potency result in [2], in assay [5] and in [9] was “inactive” throughout.

Regarding `C[N+](C)(C)C`, the Potency entry in [1], in assay [2], in assay [3], in [4], in assay [5] and in [6] was “inactive” each time. Moreover, the Potency entry in assay [7], in assay [8], in assay [9] and in assay [10] was “inactive” throughout.

Turning to `CCCCCCCCCc1ccc(O)cc1`, the Potency result in assay [1], in [2], in assay [4], in assay [5], in assay [8] and in assay [9] was “inactive” each time. For the same compound, the Potency entry in assay [10] was “inactive”. Also, the Potency was 39.3 µM (active) and 34.7 µM (active) in assay [3]; 7.84 µM (active) and 4.9 µM (active) in [6]; 6.99 µM (active) and 4.36 µM (active) in assay [7].

On to `CCNCC`, for which the Potency result in [1], in [2], in assay [3], in assay [4], in assay [5] and in assay [6] was “inactive” each time. Also, the Potency result in [7], in assay [8], in [9] and in assay [10] was “inactive” in each case.

`Clc1cccc(C(Cl)(Cl)Cl)n1`: the Potency result in [1], in assay [2], in [4], in [5], in assay [6] and in assay [7] was “inactive” in each case. For the same compound, the Potency result in assay [8], in [9] and in assay [10] was “inactive” in each case. In addition, the Potency in [3] is 54.5 µM (active).

Consider `O=C1Nc2ccc(Cl)cc2C(c2ccccc2)=NC1O` (stereo not given), for which the Potency entry in assay [1], in [2], in assay [3], in assay [4], in assay [5] and in [6] was “inactive” throughout. For the same compound, the Potency entry in [7], in assay [8], in [9] and in assay [10] was “inactive” in each case.

Take `ClCC(Cl)CCl`: the Potency result in assay [1], in assay [2], in assay [3], in [4], in assay [5] and in [6] was “inactive” throughout. For the same compound, the Potency entry in assay [7], in assay [8], in [9] and in [10] was “inactive” each time.

Turning to `O=[N+]([O-])c1ccc(Cl)c([N+](=O)[O-])c1`, the Potency in assay [1] was 19.8 µM (active) and 24.5 µM (active); in assay [3], 35.2 µM (active) and 24.5 µM (active); in assay [5] it was 39.5 µM (active) and 17.4 µM (active); in assay [6] it was 11.1 µM (active) and 12.3 µM (active); in assay [7] it was 14 µM (active) and 17.4 µM (active); in assay [10], 61.7 µM (active). Besides, the Potency result in [2], in [4], in assay [8] and in [9] was “inactive” in each case.

As to `CC1CC(=O)O1` (stereo not given), the Potency entry in assay [1], in assay [2], in [3], in assay [4], in [5] and in assay [6] was “inactive” throughout. Besides, the Potency entry in assay [7], in assay [8], in assay [9] and in [10] was “inactive” throughout.

With `[Cl-].[Cl-].[Cl-].[Fe+3]`, the Potency entry in [1], in assay [2], in assay [3], in assay [4], in assay [5] and in assay [6] was “inactive” each time. The Potency result in assay [7], in [8], in [9] and in assay [10] was “inactive” each time.

Turning to `CCNc1nc(Cl)nc(NC(C)(C)C#N)n1`, the Potency entry in assay [1], in assay [2], in [3], in [4], in assay [5] and in [6] was “inactive” throughout. Moreover, the Potency entry in assay [7], in assay [8], in [9] and in assay [10] was “inactive” in each case.

Regarding `CCCCOCCOC(C)=O`, the Potency entry in [1], in [2], in assay [3], in [4], in assay [5] and in [6] was “inactive” in each case. Besides, the Potency result in assay [7], in assay [8], in [9] and in assay [10] was “inactive” each time.

For the compound `Cc1ccc(N=CN(C)C=Nc2ccc(C)cc2C)c(C)c1`, the Potency entry in assay [1], in assay [2], in assay [4], in assay [5], in [7] and in assay [8] was “inactive” in each case. Also, the Potency entry in [9] and in [10] was “inactive” in each case. The Potency in [3] was 43.6 µM (active) and inactive; in assay [6], 39.1 µM (active) and 38.9 µM (active) and inactive.

On to `O=C(O)c1nn(Cc2ccc(Cl)cc2Cl)c2ccccc12`, for which the Potency result in assay [1], in assay [2], in [4], in [5], in [6] and in [7] was “inactive” in each case. Besides, the Potency result in assay [8] and in [9] was “inactive” in each case. Moreover, the Potency entry is “inactive and 95.2 nM (active)” in [3]; “inactive and 95.2 nM (active)” in assay [10].
